Experimental findings from PubChem BioAssay (NCI) are described below.

Compounds without any hit were thinned out: in the full panel of roughly 79,000, 15% have a hit. A number with no mark means an inactive call. The source made the active and inactive calls. Cut-off read from the data, not from the text of the source: active = growth inhibition above about 70%; inactive = the rest.

Experiment [1] can be described thus: NCI Yeast Anticancer Drug Screen. Data for the rad50 strain (AID 155).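 Note: 0% = growth of vehicle-only cultures of the same strain.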 The settings on record: S. cerevisiae rad50 strain growth inhibition, active compounds read high. The essentials:
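Yeast carrying a defined DNA repair defect were exposed to test compounds, and growth was compared with vehicle-treated controls to give percent inhibition.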

Experiment [2] can be described thus: NCI Yeast Anticancer Drug Screen. Data for the mec2-1 strain (AID 157). Particulars: S. cerevisiae mec2-1 strain, active compounds read high. The gist of the method: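 Strain: mec2-1 (DNA repair/cell cycle alteration). Compound exposure, then growth measured; inhibition expressed relative to vehicle.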
Experiment [3] in a line: NCI Yeast Anticancer Drug Screen. Data for the sgs1 mgt1 strain (AID 161).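 Note: 0% = growth of cultures given vehicle only.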 The settings on record: S. cerevisiae sgs1 mgt1 strain, active compounds read high. The gist of the method:
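Mutant yeast exposed to compound; growth scored against vehicle-only wells.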

A short description of experiment [4]: NCI Yeast Anticancer Drug Screen. Data for the cln2 rad14 strain (AID 165).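 Note: 0% = growth equal to vehicle treated cultures.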 The settings on record: S. cerevisiae cln2 rad14 strain, active compounds read high. The gist of the method: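 Compounds are applied to the cln2 rad14 yeast strain, and growth is then compared with that of vehicle-treated cultures to give inhibition.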
Experiment [5] is described as follows: NCI Yeast Anticancer Drug Screen. Data for the bub3 strain (AID 167). The settings on record: S. cerevisiae bub3 mutant strain, active compounds read high. The essentials: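 Compounds were applied to a genetically altered yeast strain carrying a cell-cycle control defect. Growth inhibition was scored against vehicle-treated controls.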
Experiment [6] in a line: NCI Yeast Anticancer Drug Screen. Data for the mlh1 rad18 strain (AID 175). The settings on record: S. cerevisiae mlh1 rad18 strain growth inhibition, active compounds read high. The gist of the method: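 Read-out is yeast growth inhibition, calculated against vehicle-only controls. The compound was applied to a strain engineered with DNA damage repair alterations.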
Setting [7] is: at 5.0 µM (retest, dose inferred, filed as 0.5).
The mark [8] stands for this setting: at 50.0 µM (retest, dose inferred, filed as 5.0).

As to `CN(C)CCCNc1c2ccccc2nc2ccc([N+](=O)[O-])cc12`, the growth inhibition in experiment [1] (setting [7]) was 16%; in experiment [1] (setting [8]), 80% (active); in experiment [1] (at 50.0 µM), 68.3%; in experiment [2] (setting [7]), 13%; in experiment [2] (setting [8]) it was 70% (active); in experiment [2] (at 50.0 µM), 25.6%. Moreover, the growth inhibition in experiment [3] (setting [7]) was 21%; in experiment [3] (setting [8]) it was 80% (active); in experiment [3] (at 50.0 µM), 20.7%; in experiment [4] (setting [7]), 19%; in experiment [4] (setting [8]) it was 54%; in experiment [4] (at 50.0 µM), 52.5%. Moreover, the growth inhibition in experiment [5] (setting [7]) is 11%; in experiment [5] (setting [8]), 59%; in experiment [5] (at 50.0 µM), 39.5%; in experiment [6] (setting [7]), 31%; in experiment [6] (setting [8]), 84% (active); in experiment [6] (at 50.0 µM), 29.2%.
Consider `Cc1c2ccccc2cc2c1ccc1cccc(F)c12`, for which the growth inhibition in experiment [1] (setting [7]) is 4%; in experiment [1] (setting [8]), 90% (active); in experiment [1] (at 50.0 µM), 84.4% (active); in experiment [2] (setting [7]), 11%; in experiment [2] (setting [8]), 95% (active); in experiment [2] (at 50.0 µM) it was 48%. For the same compound, the growth inhibition is 1% in experiment [3] (setting [7]); 87% (active) in experiment [3] (setting [8]); 80.7% (active) in experiment [3] (at 50.0 µM); 8% in experiment [4] (setting [7]); 93% (active) in experiment [4] (setting [8]); 23.9% in experiment [4] (at 50.0 µM). The growth inhibition in experiment [5] (setting [7]) was 4%; in experiment [5] (setting [8]) it was 91% (active); in experiment [5] (at 50.0 µM) it was 79% (active); in experiment [6] (setting [7]) it was 10%; in experiment [6] (setting [8]), 92% (active); in experiment [6] (at 50.0 µM), 59.1%.
Consider `C1CCC(C2=NC3CCCCC3SC2)CC1` (stereo not given), for which the growth inhibition is 5% in experiment [1] (setting [7]); 98% (active) in experiment [1] (setting [8]); 92.2% (active) in experiment [1] (at 50.0 µM); -16% in experiment [2] (setting [7]); 99% (active) in experiment [2] (setting [8]); 93.5% (active) in experiment [2] (at 50.0 µM). For the same compound, the growth inhibition in experiment [3] (setting [7]) is 5%; in experiment [3] (setting [8]), 86% (active); in experiment [3] (at 50.0 µM), 93.9% (active); in experiment [4] (setting [7]) it was 10%; in experiment [4] (setting [8]) it was 96% (active); in experiment [4] (at 50.0 µM), 90.1% (active). In addition, the growth inhibition in experiment [5] (setting [7]) was 6%; in experiment [5] (setting [8]), 98% (active); in experiment [5] (at 50.0 µM), 92.1% (active); in experiment [6] (setting [7]) it was -20%; in experiment [6] (setting [8]), 98% (active); in experiment [6] (at 50.0 µM) it was 91.2% (active).
As for `CNc1ccc(C(=O)NC(CCCCNC(=O)OCc2ccccc2)C(=O)OC)cc1` (stereo not given), the growth inhibition in experiment [1] (setting [7]) was -3%; in experiment [1] (setting [8]), -1%; in experiment [1] (at 50.0 µM) it was 93.8% (active); in experiment [2] (setting [7]) it was 1%; in experiment [2] (setting [8]), 10%; in experiment [2] (at 50.0 µM), 95% (active). Besides, the growth inhibition in experiment [3] (setting [7]) is -18%; in experiment [3] (setting [8]) it was -17%; in experiment [3] (at 50.0 µM), 97.9% (active); in experiment [4] (setting [7]), -5%; in experiment [4] (setting [8]), 2%; in experiment [4] (at 50.0 µM) it was 58.1%. Further, the growth inhibition was -4% in experiment [5] (setting [7]); 0% in experiment [5] (setting [8]); 95.6% (active) in experiment [5] (at 50.0 µM); 2% in experiment [6] (setting [7]); -9% in experiment [6] (setting [8]); 98.6% (active) in experiment [6] (at 50.0 µM).
With `c1ccc([P+](c2ccccc2)(c2ccccc2)C2CCCCO2)cc1` (stereo not given), the growth inhibition in experiment [1] (setting [7]) is 17%; in experiment [1] (setting [8]), 74% (active); in experiment [1] (at 50.0 µM), 67.8%; in experiment [2] (setting [7]), -4%; in experiment [2] (setting [8]), 83% (active); in experiment [2] (at 50.0 µM), 83.2% (active). For the same compound, the growth inhibition in experiment [3] (setting [7]) is 4%; in experiment [3] (setting [8]), 69%; in experiment [3] (at 50.0 µM) it was 35.1%; in experiment [4] (setting [7]), -2%; in experiment [4] (setting [8]) it was 77% (active); in experiment [4] (at 50.0 µM) it was 49.5%. Moreover, the growth inhibition in experiment [5] (setting [7]) is 5%; in experiment [5] (setting [8]), 77% (active); in experiment [5] (at 50.0 µM) it was 54%; in experiment [6] (setting [7]) it was 1%; in experiment [6] (setting [8]) it was 61%; in experiment [6] (at 50.0 µM) it was 81.1% (active).
As for `COc1cc(O)c2c(=O)c3cccc(C)c3[nH]c2c1`, the growth inhibition in experiment [1] (setting [7]) was 8%; in experiment [1] (setting [8]) it was 73% (active); in experiment [1] (at 50.0 µM), 2.6%; in experiment [2] (setting [7]), -17%; in experiment [2] (setting [8]), 28%; in experiment [2] (at 50.0 µM) it was 54.9%. Moreover, the growth inhibition was 3% in experiment [3] (setting [7]); 41% in experiment [3] (setting [8]); 46.1% in experiment [3] (at 50.0 µM); 14% in experiment [4] (setting [7]); 37% in experiment [4] (setting [8]); 49.4% in experiment [4] (at 50.0 µM). Further, the growth inhibition was 2% in experiment [5] (setting [7]); 54% in experiment [5] (setting [8]); 62.6% in experiment [5] (at 50.0 µM); 2% in experiment [6] (setting [7]); 54% in experiment [6] (setting [8]); 70% (active) in experiment [6] (at 50.0 µM).
On to `CC1=C(C(=O)OC(C)C)C(c2ccccc2[N+](=O)[O-])C(C(=O)OC(CO[N+](=O)[O-])CO[N+](=O)[O-])=C(C)N1` (stereo not given), for which the growth inhibition in experiment [1] (setting [7]) was 17%; in experiment [1] (setting [8]), 24%; in experiment [1] (at 50.0 µM) it was 83.6% (active); in experiment [2] (setting [7]) it was 30%; in experiment [2] (setting [8]), 27%; in experiment [2] (at 50.0 µM) it was 87.7% (active). In addition, the growth inhibition is -20% in experiment [3] (setting [7]); -8% in experiment [3] (setting [8]); 89.1% (active) in experiment [3] (at 50.0 µM); 2% in experiment [4] (setting [7]); 22% in experiment [4] (setting [8]); 83.9% (active) in experiment [4] (at 50.0 µM). Also, the growth inhibition in experiment [5] (setting [7]) is -5%; in experiment [5] (setting [8]), 25%; in experiment [5] (at 50.0 µM) it was 87.2% (active); in experiment [6] (setting [7]), 18%; in experiment [6] (setting [8]), 19%; in experiment [6] (at 50.0 µM), 81.7% (active).
On to `O=[N+]([O-])c1ccc(C(Br)(Br)c2ccc([N+](=O)[O-])cc2)cc1`, for which the growth inhibition in experiment [1] (setting [7]) was 99% (active); in experiment [1] (setting [8]), 99% (active); in experiment [1] (at 50.0 µM) it was 99.7% (active); in experiment [2] (setting [7]) it was 97% (active); in experiment [2] (setting [8]) it was 100% (active); in experiment [2] (at 50.0 µM) it was 99.7% (active). Further, the growth inhibition in experiment [3] (setting [7]) was 100% (active); in experiment [3] (setting [8]), 100% (active); in experiment [3] (at 50.0 µM), 99.8% (active); in experiment [4] (setting [7]), 95% (active); in experiment [4] (setting [8]) it was 99% (active); in experiment [4] (at 50.0 µM), 99.3% (active). Besides, the growth inhibition was 80% (active) in experiment [5] (setting [7]); 99% (active) in experiment [5] (setting [8]); 99.5% (active) in experiment [5] (at 50.0 µM); 93% (active) in experiment [6] (setting [7]); 99% (active) in experiment [6] (setting [8]); 99.5% (active) in experiment [6] (at 50.0 µM).
Consider `Cc1ccc(C)c(N2C(=O)C(=O)c3c(C)ccc(C)c32)c1`, for which the growth inhibition in experiment [1] (setting [7]) is 12%; in experiment [1] (setting [8]) it was 96% (active); in experiment [1] (at 50.0 µM), 99% (active); in experiment [2] (setting [7]), 13%; in experiment [2] (setting [8]) it was 66%; in experiment [2] (at 50.0 µM), 99% (active). The growth inhibition in experiment [3] (setting [7]) was 12%; in experiment [3] (setting [8]) it was 98% (active); in experiment [3] (at 50.0 µM) it was 97.7% (active); in experiment [4] (setting [7]) it was 27%; in experiment [4] (setting [8]), 23%; in experiment [4] (at 50.0 µM), 89.8% (active). The growth inhibition in experiment [5] (setting [7]) is 8%; in experiment [5] (setting [8]), 10%; in experiment [5] (at 50.0 µM), 97.8% (active); in experiment [6] (setting [7]) it was 14%; in experiment [6] (setting [8]), 80% (active); in experiment [6] (at 50.0 µM), 98.8% (active).
In the case of `CCOc1ccc2nc(Cl)sc2c1`, the growth inhibition in experiment [1] (setting [7]) was -17%; in experiment [1] (setting [8]) it was 67%; in experiment [1] (at 50.0 µM), 82.5% (active); in experiment [2] (setting [7]), -7%; in experiment [2] (setting [8]), 91% (active); in experiment [2] (at 50.0 µM), 89.8% (active). Moreover, the growth inhibition was 6% in experiment [3] (setting [7]); 79% (active) in experiment [3] (setting [8]); 69.5% in experiment [3] (at 50.0 µM); 31% in experiment [4] (setting [7]); 39% in experiment [4] (setting [8]); 94% (active) in experiment [4] (at 50.0 µM). Besides, the growth inhibition was 1% in experiment [5] (setting [7]); 97% (active) in experiment [5] (setting [8]); 96.3% (active) in experiment [5] (at 50.0 µM); -12% in experiment [6] (setting [7]); 89% (active) in experiment [6] (setting [8]); 79% (active) in experiment [6] (at 50.0 µM).
